# Records with an inconclusive call do not appear. Where a call stands in place of a potency, no number is given. The source made the active and inactive calls. Calls follow the shape of the dose curve; as a rule, active = well fitted activation curve with a large enough effect; inconclusive = small, poorly fitted or top-dose-only effect; inactive = flat fitted curve, though single readings scatter.
# Experiment: Primary redox qHTS assay for identification of artifact compounds. (AID 1845223)
# Conditions: Amplex Red/HRP redox cycling with DTT, fluorescence; series mostly up to 53.8 µM
# Outline: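 Amplex Red (25 uM) and HRP (250 mU/mL) in HBSS, with compounds for 15 min, then 250 uM DTT for 30 min, room temperature, dark. Fluorescence 525/598 nm read; normalized to DMSO and 10 uM DA3003; Hill fit.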
row,SMILES,Potency
1,CC(C)(O)c1ccc2c(c1)C(O)CC1C(C)(C(=O)O)CCCC21C (centres undefined),inactive
2,CCC(=O)N[C@@H]1Cc2ccccc2[C@H](c2ccccc2)C1,inactive
3,CC(=O)NCCCCn1c2c(c3ccccc31)C(=O)NCC2,inactive
4,CC(=O)OC[C@@]12[C@H](O)C[C@@H](C)[C@]3(C[C@@H](c4ccoc4)OC3=O)[C@H]1C[C@H](O)C[C@]21CO1,inactive
5,CC(C)C1=CCC(C)(O)C(OC2OC(CO)C(O)C(O)C2O)C1 (centres undefined),inactive
6,CC(C)C(=O)O[C@@H]1[C@@H](O)[C@@H](O[C@H]2O[C@H](CO)[C@@H](O)[C@H](O)[C@H]2O)O[C@H](CO)[C@H]1O,inactive
7,CC(C)C1(O[C@@H]2O[C@H](CO)[C@@H](O)[C@H](O)[C@H]2O)CC=C(CO)CC1 (some centres undefined),inactive
8,O=C(COc1ccc(Cl)cc1)NC1CCC(NC(=O)COc2ccc(Cl)cc2)CC1 (centres undefined),inactive
9,CC1(C)CC2C(O)C3=C(CC(C)(O)C2C1)C(=O)OC3O (centres undefined),inactive
10,COc1cccc2c1CCC[C@H]2CN(C)CCc1ccc2ccoc2c1,inactive
11,C=C(C)[C@H]1C[C@@H](O)C(=C)CC[C@@H](O)C(=C)[C@@H](O)C1,inactive
12,CC1(C)O[C@@]2(C)CC[C@@H]1C[C@@H]2OC1OC(CO)C(O)C(O)C1O (some centres undefined),inactive
13,O=C(/C=C/c1ccc(O)cc1)OC[C@H]1O[C@@H](OC(=O)/C=C/c2ccccc2)[C@H](O)[C@@H](O)[C@@H]1O,inactive
14,Cc1ncc([N+](=O)[O-])n1CC(O)CN1CCOCC1 (centres undefined),inactive
15,CC(CO[C@@H]1O[C@H](COC(=O)/C=C/c2ccc(O)c(O)c2)[C@@H](O)[C@H](O)[C@H]1O)C1(O)COC(=O)C1 (some centres undefined),inactive
16,Cc1cn2c(N)c(Cl)cc(C(=O)NCC3CCN(CC(C)C)CC3)c2n1,inactive
17,COC(=O)C1=CO[C@@H](O[C@@H]2O[C@H](CO[C@@H]3O[C@H](COC(=O)/C=C/c4ccc(O)cc4)[C@@H](O)[C@H](O)[C@H]3O)[C@@H](O)[C@H](O)[C@H]2O)[C@@H]2C(CO)=CC[C@H]12,inactive
18,Nc1ncnc2c1ncn2[C@H]1CCCO1,inactive
19,CCC(C)(O)C(O)C(=O)OCc1ccc(O[C@@H]2O[C@H](CO)[C@@H](O)[C@H](O)[C@H]2O)cc1 (some centres undefined),inactive
20,CC(=O)N1CCN(NC(=O)c2ccc(F)cc2)CC1,inactive

row,SMILES,Potency
1,COC(=O)C1(Cc2ccc(O)cc2)OC(=O)C(OC)=C1c1ccc(O)cc1 (centres undefined),inactive
2,C=CC1C(O[C@@H]2O[C@H](CO)[C@@H](O)[C@H](O)[C@H]2O)OC=C(C(=O)OC)C1Cc1nccc2c1[nH]c1ccccc12 (some centres undefined),inactive
3,CC(C)(C)c1cc(CN2CCN(CC(O)c3ccc(Cl)cc3)CC2)cc(C(C)(C)C)c1O (centres undefined),inactive
4,CC1(C)C(=O)N2c3ccccc3[C@]3(CC(n4cnc5ccccc5c4=O)C(=O)O3)[C@H]2N1O (some centres undefined),inactive
5,CC[C@H](C)/C=C(C)/C=C/C(=O)Cc1cc(O)c(C)c(O)c1C=O,inactive
6,CC(=O)c1c(O)cc2c(c1C)C(=O)CC(O)C2 (centres undefined),inactive
7,C[C@H](NCc1ccc(OCc2ccccc2F)cc1)C(N)=O,inactive
8,COc1cc(/C=C/c2cc(O)cc(O[C@@H]3O[C@H](CO)[C@@H](O)[C@H](O)[C@H]3O)c2)ccc1O,inactive
9,CC1(C)CC[C@]2(C(=O)O)CC[C@]3(C)C(=CCC4[C@@]5(C)C[C@H](O)[C@H](O[C@@H]6OC[C@H](O)[C@H](O)[C@H]6O)[C@@](C)(CO)C5CC[C@]43C)[C@@H]2C1 (some centres undefined),inactive
10,COc1cc([C@H]2OC[C@]3(OC(C)=O)[C@@H](c4ccc(O[C@@H]5O[C@H](CO)[C@@H](O)[C@H](O)[C@H]5O)c(OC)c4)OC[C@H]23)ccc1O,inactive
11,CC1(C)CCC(C)(C)c2cc3c(cc21)Sc1ccccc1N=C3c1ccc(C(=O)O)cc1,inactive
12,O=C(O)[C@H]1CCCC[C@H]1C(=O)N1CCc2ccccc2[C@H]1CN1C(=O)c2ccccc2C1=O,inactive
13,C=C1[C@H]2CC[C@]3(O)[C@@](CC[C@@H]4[C@](C)(C(=O)O)CCC[C@]43C)(C2)[C@H]1OC(=O)/C(C)=C\C,inactive
14,C[C@H]1[C@H](C)CC[C@]2(C(=O)O)CC[C@]3(C(=O)O)C(=CCC4[C@@]5(C)CC[C@H](O[C@@H]6O[C@H](C)[C@@H](O)[C@H](O)[C@H]6O)C(C)(C)C5CC[C@]43C)[C@H]12 (some centres undefined),inactive
15,O=C(c1ccccn1)c1cnn2c(-c3ccncc3)ccnc12,inactive
16,COc1c(C)c2c(c(O)c1C/C=C(\C)CC/C=C(\C)CCC(=O)O)C(=O)OC2,inactive
17,C=C1CC2(C(=O)O)CC1CCC2C1(C)CCCC2(C)C(=O)OC(O)C21 (centres undefined),inactive
18,CC(C)=CC/C=C(/C)[C@H]1CC[C@]2(C)[C@@H]1[C@H](O)CC1[C@@]3(C)CC[C@H](O)C(C)(C)[C@@H]3[C@@H](O[C@@H]3O[C@H](CO)[C@@H](O)[C@H](O)[C@H]3O[C@@H]3O[C@@H](C)[C@H](O)[C@@H](O)[C@H]3O)C[C@]12C (some centres undefined),inactive
19,O=C1NC(Cc2ccc(O)cc2)C(=O)N2CCCC12 (centres undefined),inactive
